# Reference: article PMC8384837, “Expanding the binding specificity for RNA recognition by a PUF domain”
# Key:
# Assay in all cases: yeast three-hybrid, YBZ-1, SC-Leu-His + 0.5 mM 3-AT, 4 days
# Conditions in all cases: tags: N-Gal4 AD-HA kept; label: inside an RPR1-promoter hybrid RNA with tandem MS2 sites; ssRNA
# [1] = molecular target: PUM1 PUF domain R3-SLE (Homo sapiens, UniProt Q14671 828-1176, C935S;R936L;Q939E)
# Method in brief: (§1)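 The interaction score is the logarithmic change in variant frequency from input to selection. It uses log2, with a pseudocount of 1 for absent variants, and frequencies came from PCR-amplified, Illumina-sequenced repeat regions. The libraries were Pumilio-1 PUF domains randomized at the three base-contacting residues per repeat, co-expressed with matching RNA elements in strain YBZ-1 (LexA–MS2 coat fusion, HIS3 reporter). Plating lasted four days on SC-Leu (input) or SC-Leu-His + 0.5 mM 3-AT (selection).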
# [2] = molecular target: PUM1 PUF domain R5-KKL (Homo sapiens, UniProt Q14671 828-1176, C1007K;R1008K;Q1011L)
# Method in brief: as §1
# [3] = molecular target: PUM1 PUF domain R5-EKC (Homo sapiens, UniProt Q14671 828-1176, C1007E;R1008K;Q1011C)
# Method in brief: as §1
# [4] = molecular target: PUM1 PUF domain R5-KWG (Homo sapiens, UniProt Q14671 828-1176, C1007K;R1008W;Q1011G)
# Method in brief: as §1
# [5] = molecular target: PUM1 PUF domain R5-RGD (Homo sapiens, UniProt Q14671 828-1176, C1007R;R1008G;Q1011D)
# Method in brief: as §1
# [6] = molecular target: PUM1 PUF domain R5-DFW (Homo sapiens, UniProt Q14671 828-1176, C1007D;R1008F;Q1011W)
# Method in brief: as §1
# [7] = molecular target: PUM1 PUF domain R5-NRF (Homo sapiens, UniProt Q14671 828-1176, C1007N;Q1011F)
# Method in brief: as §1
# [8] = molecular target: T1, PUM1 PUF domain R6-SFR (Homo sapiens, UniProt Q14671 828-1176, N1043S;Y1044F;Q1047R)
# T1 sequence: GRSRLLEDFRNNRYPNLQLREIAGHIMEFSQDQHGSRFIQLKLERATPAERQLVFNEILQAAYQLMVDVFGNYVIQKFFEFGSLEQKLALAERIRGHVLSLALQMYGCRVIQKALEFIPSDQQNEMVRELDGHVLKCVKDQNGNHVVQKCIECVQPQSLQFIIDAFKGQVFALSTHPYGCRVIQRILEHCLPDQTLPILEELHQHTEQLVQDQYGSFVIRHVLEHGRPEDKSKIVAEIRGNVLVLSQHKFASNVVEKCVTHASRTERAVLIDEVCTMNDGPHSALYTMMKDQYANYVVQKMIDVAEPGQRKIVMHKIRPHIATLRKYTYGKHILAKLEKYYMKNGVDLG
# Method in brief: as §1
# [9] = molecular target: PUM1 PUF domain R8-RWV (Homo sapiens, UniProt Q14671 828-1176, N1122R;Y1123W;Q1126V)
# Method in brief: as §1
# [10] = molecular target: PUM1 PUF domain R5-GQS (Homo sapiens, UniProt Q14671 828-1176, C1007G;R1008Q;Q1011S)
# Method in brief: as §1
# [11] = molecular target: PUM1 PUF domain R3-DRL (Homo sapiens, UniProt Q14671 828-1176, C935D;Q939L)
# Method in brief: as §1
# [12] = molecular target: PUM1 PUF domain R4-DFA (Homo sapiens, UniProt Q14671 828-1176, N971D;H972F;Q975A)
# Method in brief: as §1
# [13] = molecular target: PUM1 PUF domain R8-KFP (Homo sapiens, UniProt Q14671 828-1176, N1122K;Y1123F;Q1126P)
# Method in brief: as §1
# [14] = molecular target: PUM1 PUF domain R1-YQR (Homo sapiens, UniProt Q14671 828-1176, S863Y;R864Q;Q867R)
# Method in brief: as §1
# [15] = molecular target: PUM1 PUF domain R1-RVV (Homo sapiens, UniProt Q14671 828-1176, S863R;R864V;Q867V)
# Method in brief: as §1
# [16] = molecular target: PUM1 PUF domain R5-KHT (Homo sapiens, UniProt Q14671 828-1176, C1007K;R1008H;Q1011T)
# Method in brief: as §1
# [17] = molecular target: PUM1 PUF domain R3-RST (Homo sapiens, UniProt Q14671 828-1176, C935R;R936S;Q939T)
# Method in brief: as §1
# [18] = molecular target: PUM1 PUF domain R3-RDR (Homo sapiens, UniProt Q14671 828-1176, C935R;R936D;Q939R)
# Method in brief: as §1
# [19] = molecular target: PUM1 PUF domain R7-GVK (Homo sapiens, UniProt Q14671 828-1176, S1079G;N1080V;E1083K)
# Method in brief: as §1
# [20] = molecular target: PUM1 PUF domain R7-GTR (Homo sapiens, UniProt Q14671 828-1176, S1079G;N1080T;E1083R)
# Method in brief: as §1
sequence,measurement,setting,value
GGCUAGAACUAGUGGAUCCCCCGGCGCCCGGCGGCUCGAGCCCGGGUAAGUGUAAGUAGUCUGCAUGCCGCCGGGCGCCAUGCCUGCAGGUCGACUCUAGAAAACAUG,binding signal,[1],3.8 log2 enrichment (interaction score)
GGCUAGAACUAGUGGAUCCCCCGGCGCCCGGCGGCUCGAGCCCGGGUAAGUGUCAAUAGUCUGCAUGCCGCCGGGCGCCAUGCCUGCAGGUCGACUCUAGAAAACAUG,binding signal,[2],2.13 log2 enrichment (interaction score)
same,binding signal,[3],2.59 log2 enrichment (interaction score)
same,binding signal,[4],4.46 log2 enrichment (interaction score)
same,binding signal,[5],3.87 log2 enrichment (interaction score)
same,binding signal,[6],2.86 log2 enrichment (interaction score)
GGCUAGAACUAGUGGAUCCCCCGGCGCCCGGCGGCUCGAGCCCGGGUAAGUGUUAAUAGUCUGCAUGCCGCCGGGCGCCAUGCCUGCAGGUCGACUCUAGAAAACAUG,binding signal,[2],2.25 log2 enrichment (interaction score)
same,binding signal,[3],2.3 log2 enrichment (interaction score)
same,binding signal,[7],5.64 log2 enrichment (interaction score)
GGCUAGAACUAGUGGAUCCCCCGGCGCCCGGCGGCUCGAGCCCGGGUAAGUGCAAAUAGUCUGCAUGCCGCCGGGCGCCAUGCCUGCAGGUCGACUCUAGAAAACAUG,binding signal,[8],7.11 log2 enrichment (interaction score)
GGCUAGAACUAGUGGAUCCCCCGGCGCCCGGCGGCUCGAGCCCGGGUAAGUGUAAAUAGUCUGCAUGCCGCCGGGCGCCAUGCCUGCAGGUCGACUCUAGAAAACAUG,binding signal,[9],5.01 log2 enrichment (interaction score)
same,binding signal,[10],3.39 log2 enrichment (interaction score)
same,binding signal,[11],3.71 log2 enrichment (interaction score)
same,binding signal,[12],2.78 log2 enrichment (interaction score)
same,binding signal,[8],6.56 log2 enrichment (interaction score)
same,binding signal,[13],4.88 log2 enrichment (interaction score)
GGCUAGAACUAGUGGAUCCCCCGGCGCCCGGCGGCUCGAGCCCGGGUAAGUGUAAAUUGUCUGCAUGCCGCCGGGCGCCAUGCCUGCAGGUCGACUCUAGAAAACAUG,binding signal,[14],6.49 log2 enrichment (interaction score)
same,binding signal,[15],2.58 log2 enrichment (interaction score)
GGCUAGAACUAGUGGAUCCCCCGGCGCCCGGCGGCUCGAGCCCGGGUAAGCGUAAAUAGUCUGCAUGCCGCCGGGCGCCAUGCCUGCAGGUCGACUCUAGAAAACAUG,binding signal,[9],5.22 log2 enrichment (interaction score)
same,binding signal,[13],3.9 log2 enrichment (interaction score)
GGCUAGAACUAGUGGAUCCCCCGGCGCCCGGCGGCUCGAGCCCGGGUAAGUGUGAAUAGUCUGCAUGCCGCCGGGCGCCAUGCCUGCAGGUCGACUCUAGAAAACAUG,binding signal,[10],2.15 log2 enrichment (interaction score)
same,binding signal,[16],2.38 log2 enrichment (interaction score)
GGCUAGAACUAGUGGAUCCCCCGGCGCCCGGCGGCUCGAGCCCGGGUAAGUGUACAUAGUCUGCAUGCCGCCGGGCGCCAUGCCUGCAGGUCGACUCUAGAAAACAUG,binding signal,[12],6.02 log2 enrichment (interaction score)
GGCUAGAACUAGUGGAUCCCCCGGCGCCCGGCGGCUCGAGCCCGGGUAAGUGUAAAUCGUCUGCAUGCCGCCGGGCGCCAUGCCUGCAGGUCGACUCUAGAAAACAUG,binding signal,[15],2.37 log2 enrichment (interaction score)
GGCUAGAACUAGUGGAUCCCCCGGCGCCCGGCGGCUCGAGCCCGGGUAAGUGUAAUUAGUCUGCAUGCCGCCGGGCGCCAUGCCUGCAGGUCGACUCUAGAAAACAUG,binding signal,[17],2.83 log2 enrichment (interaction score)
same,binding signal,[18],4.8 log2 enrichment (interaction score)
GGCUAGAACUAGUGGAUCCCCCGGCGCCCGGCGGCUCGAGCCCGGGUAAGUUUAAAUAGUCUGCAUGCCGCCGGGCGCCAUGCCUGCAGGUCGACUCUAGAAAACAUG,binding signal,[19],4.74 log2 enrichment (interaction score)
same,binding signal,[20],4.38 log2 enrichment (interaction score)
